Screening data as filed in PubChem BioAssay.
Only some compounds are listed: those with a hit (about 21% of all), similar ones and a draw of the others.
Pf growth 48h – inhibits P. falciparum growth in the first generation, 48 h. P. falciparum luciferase growth in erythrocytes, 48 h. 310,000 compounds, 5.9% hits. Potency, µM (series often up to 28.7 µM), for the others: at the top dose activity change, negative = inhibition, hits mostly inhibitors. AID 504832; note: potency is the fitted concentration of half-maximal effect; % is set by controls: 0 for no effect and ±100 for the full control effect
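Compounds are pin-transferred into medium, infected erythrocytes (2% hematocrit, 0.1% parasitemia final) are added, and plates sit one parasite generation at 37 C in 5% CO2. Detection reagent is then added and luminescence measured.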
CHX counter – counter-screen hit for Shiga toxin inhibitors, cycloheximide; cell reporter, cycloheximide protein synthesis inhibition counterscreen; max response, %; 300,000 compounds, 12% hits; in the data active = max response mostly above about 13%, no sharp cut-off; inactive = mostly below about 14%; note: read at 38.3 µM for the half of the compounds with a filed dose; 0% is about no effect
Pf growth 96h – inhibits malaria parasite growth, 96 h. P. falciparum luciferase reporter growth, 96 h. Potency, µM (series often up to 28.7 µM), for the others: at the top dose activity change, negative = inhibition, usual class: inhibitors. 320,000 compounds, 6.9% hits. AID 504834; note: potency is the fitted concentration of half-maximal effect; % is set by controls: 0 for no effect and ±100 for the full control effect
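96 h incubation, 37 C, 5% CO2, of luciferase-reporter P. falciparum-infected RBCs (2% hematocrit, 0.05% parasitemia final) with test compounds; endpoint luminescence.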
HCV inhibitor – blocks hepatitis C virus. Huh7.5.1 HCVcc-Cre infection, luciferase reporter, 44 h. Potency, µM (doses to about 41.8 µM), for inactives: at the highest dose activity change, negative = inhibition, most hits filed as inhibitors. 340,000 compounds, 3.4% hits; note: potency is the fitted concentration of half-maximal effect; % is set by controls: 0 for no effect and ±100 for the full control effect
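Seed cells (1,000/well) for 4 h; treat with compound and infect with HCVcc-Cre, moi about 0.5. Incubate 44 h, then detect luciferase activity.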
Shiga inhibitor – inhibitors of Shiga toxin in Vero cells. Vero cells, Shiga toxin protein synthesis inhibition reporter. inhibition, % at 38.7 µM. 290,000 compounds, 9.2% hits; in the data active = inhibition mostly above about 28%, no sharp cut-off; inactive = mostly below about 43%; note: 0% is about no effect
AMA1-RON2 inh – AMA1-RON2 (P. falciparum) interaction inhibition; Potency, µM (highest dose often 58.2 µM), for the others: top-dose activity change, negative = inhibition, most hits filed as inhibitors; AlphaScreen AMA1-biotinylated RON2 peptide binding; AID 720542; 360,000 compounds, 0.2% hits;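 note: potency is the fitted concentration of half-maximal effect; 0% = vehicle wells and -100% = peptide control; nearly all actives have a fitted effect of over 45% in size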
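AMA1 (3D7) with his tag at 25 nM final met compounds first, then biotinylated RON2 peptide at 25 nM; detection used donor plus acceptor beads, 10 µg/mL apiece, read by AlphaScreen after 30 min at room temperature.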
Starred values were filed as active, the others as inactive; [ ] = remark or other dose. Unless noted, calls come from the whole dose curve; as a rule, active = well fitted curve in the direction sought with a large enough effect; inconclusive = small, poorly fitted or top-dose-only effect, or another doubt; inactive = no such curve, though single readings can be large; an effect the other way counts as inactive or inconclusive.

O=C(CSc1nn(-c2ccc(Cl)cc2)c(=S)s1)N1CCN(C(=O)c2ccco2)CC1 was read as Pf growth 48h 4.7µM*, CHX counter 8, Pf growth 96h -14%, HCV inhibitor -25%, Shiga inhibitor 9 and AMA1-RON2 inh -8%.
For CCn1c(CC(=O)Nc2ccccc2Cl)nnc1SCC(=O)NC1CCCC1 the results were Pf growth 48h 13%, CHX counter -2, Pf growth 96h -4%, HCV inhibitor 8%, Shiga inhibitor 3 and AMA1-RON2 inh 0%.
Screening C#CCN(C[C@H]1[C@H](OC(=O)Nc2c(C)noc2C)[C@H](OC(=O)Nc2c(C)noc2C)C[C@@H](C(=O)OC)[C@H]1C(=O)OC)S(=O)(=O)c1ccc(C)cc1 returned AMA1-RON2 inh 19%.
O=C1Nc2ccccc2N(C(=O)c2ccc(-c3ccccc3)cc2)C1c1nc2ccccc2[nH]1 (centres undefined) was read as AMA1-RON2 inh 71%.
CC(=O)c1ccc(N2C(=O)[C@@H]3[C@H](C2=O)[C@H]2c4ccccc4C=NN2[C@@H]3C(C)=O)cc1 was read as Pf growth 48h 13%, CHX counter 10*, Pf growth 96h 13%, HCV inhibitor -7%, Shiga inhibitor 32 and AMA1-RON2 inh -6%.
`O=C(Nc1ccc(C2CC2(Cl)Cl)cc1)c1ccccc1Br` (centres undefined) gave Pf growth 48h 65%, CHX counter 45*, Pf growth 96h 0.93µM*, HCV inhibitor -1%, Shiga inhibitor 57* and AMA1-RON2 inh 5%.
Cc1sc(N2CCN(S(=O)(=O)c3ccc4c(c3)NC(=O)CO4)CC2)nc1-c1ccccc1 was read as Pf growth 48h inconclusive, CHX counter -9, Pf growth 96h 9.3µM*, HCV inhibitor 4%, Shiga inhibitor -4 and AMA1-RON2 inh 0%.
CC(C)CC1NC(=O)C(CCCN)NC(=O)C(C(C)C)NC(=O)C2CCCN2C(=O)C(Cc2ccccc2)NC(=O)C(CC(C)C)NC(=O)C(CCCN)NC(=O)C(C(C)C)NC(=O)C2CCCN2C(=O)C(Cc2ccccc2)NC1=O (centres undefined) was read as Pf growth 48h -99% and Pf growth 96h 2.4µM*.
Screening COc1cccc(COC(=O)c2nn(-c3ccccc3)nc2N)c1 returned Pf growth 48h -7%, CHX counter 1, Pf growth 96h -3%, HCV inhibitor 17%, Shiga inhibitor 1 and AMA1-RON2 inh -19%.
COc1ccccc1C(=O)N/N=C(\C)c1cccnc1 was read as HCV inhibitor -12% and AMA1-RON2 inh 13%.
Cc1ccc(S(=O)(=O)N2CCC(=O)N([C@H](COCc3cccc(Cl)c3)Cc3ccccc3)CC2)cc1 was read as AMA1-RON2 inh 3%.
For O=C(Cc1c[nH]c2ccccc12)N[C@@H](Cc1c[nH]c2ccccc12)C(=O)O the results were Pf growth 48h 45%, CHX counter -3, Pf growth 96h 18%, HCV inhibitor 10%, Shiga inhibitor -11 and AMA1-RON2 inh -4%.
For COc1cccc(NC(=O)c2sc3nc4n(c(=O)c3c2C)CCC4)c1 the results were Pf growth 48h 59%, CHX counter 49*, Pf growth 96h inconclusive, HCV inhibitor -13%, Shiga inhibitor 69* and AMA1-RON2 inh 17%.
For N#Cc1cnn2ccc(-c3ccc4c(c3)CCC4)nc12 the results were Pf growth 48h -6%, CHX counter 12, Pf growth 96h 10%, HCV inhibitor -9%, Shiga inhibitor 16 and AMA1-RON2 inh 22%.
Screening Cc1ccc2[nH]c(C(=O)O)c(-c3ccccc3)c2c1 returned Pf growth 48h 7%, CHX counter -3, Pf growth 96h 7.4µM*, HCV inhibitor -3%, Shiga inhibitor -11 and AMA1-RON2 inh -2%.
`COc1ccc(NC(=S)N(CCC(C)C)C2CCN(C(C)C)CC2)cc1` gave Pf growth 48h -8%, CHX counter 8, Pf growth 96h 38%, HCV inhibitor inconclusive, Shiga inhibitor -4 and AMA1-RON2 inh 10%.
`CCN(CC)C(=O)C1=C(C)N(CCCN2CCCC2=O)C(=O)C(CC(=O)NCCCCc2ccccc2)C1` (centres undefined) gave AMA1-RON2 inh -3%.
